{"source": "PubChem BioAssay (Tox21)", "note": "Inconclusive results are not listed. Calls of active or inactive are those of the source. The call rests on the fitted dose curve. On the % scale 0 is the no-effect control and ±100 the full control effect.", "data": [{"target": "Acetylcholinesterase (Homo sapiens) (UniProt P22303)", "sequence (P22303 whole entry, looked up)": "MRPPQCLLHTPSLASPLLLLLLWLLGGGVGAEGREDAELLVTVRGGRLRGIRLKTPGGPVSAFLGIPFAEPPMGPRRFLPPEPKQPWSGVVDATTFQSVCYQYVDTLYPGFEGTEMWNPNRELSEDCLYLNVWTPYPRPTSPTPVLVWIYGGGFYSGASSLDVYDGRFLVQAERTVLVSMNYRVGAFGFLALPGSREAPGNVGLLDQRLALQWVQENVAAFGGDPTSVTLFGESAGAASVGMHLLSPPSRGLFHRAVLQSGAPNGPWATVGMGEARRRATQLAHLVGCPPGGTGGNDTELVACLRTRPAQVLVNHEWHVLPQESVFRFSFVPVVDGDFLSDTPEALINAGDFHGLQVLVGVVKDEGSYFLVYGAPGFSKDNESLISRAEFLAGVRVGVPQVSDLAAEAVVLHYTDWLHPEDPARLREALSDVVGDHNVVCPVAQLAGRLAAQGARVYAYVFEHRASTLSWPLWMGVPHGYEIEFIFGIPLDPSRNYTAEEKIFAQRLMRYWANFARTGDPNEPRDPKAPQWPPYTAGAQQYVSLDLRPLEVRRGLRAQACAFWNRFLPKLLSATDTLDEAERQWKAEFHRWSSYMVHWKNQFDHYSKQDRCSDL", "assay": "Acetylcholinesterase (AChE) small molecule antagonists: fluorescence cell-based qHTS assay (AID 1347398); further: nearly all actives have a fitted effect of over 50% in size", "conditions": "SH-SY5Y cells; Potency: AChE activity; outcome: AChE activity; series mostly up to 115 µM; activity change, negative = inhibition: at the top concentration", "procedure,_shortened": "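Human SH-SY5Y cells were plated overnight at 37 C, exposed to compound for 30 min at 37 C, 5% CO2, then given acetylthiocholine plus Thiolite Green for 40 min at room temperature; thiocholine fluorescence (Ex/Em 490/520 nm) reports endogenous AChE activity.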", "values": [{"smiles": "CCC=CC#N", "activity change, negative = inhibition": "-18.3% (inactive)"}, {"smiles": "CCCCCCOC(=O)NC(=N)c1ccc(NCc2nc3cc(C(=O)N(CCC(=O)OCC)c4ccccn4)ccc3n2C)cc1", "activity change, negative = inhibition": "-11.2% [at 53.7 µM] (inactive)"}, {"smiles": "CC(=O)N(c1onc(C)c1C)S(=O)(=O)c1ccc(N)cc1", "activity change, negative = inhibition": "-22.5% [at 53.7 µM] (inactive)"}, {"smiles": "CC(C)[N+](C)(C)CC(O)COc1cccc2ccccc12", "note": "(stereo not drawn)", "activity change, negative = inhibition": "-2.6% [at 53.7 µM] (inactive)"}, {"smiles": "COCc1nnc(-c2ccc[n+]([O-])c2)n1-c1c(Cl)c(Cl)cc2[nH]c(=O)c(=O)[nH]c12", "activity change, negative = inhibition": "0.357% (inactive)"}, {"smiles": "C1=CCC2CC=CC2C1", "note": "(stereo not drawn)", "activity change, negative = inhibition": "-27.9% (inactive)"}, {"smiles": "CCCCCCCCCCCCCCN(C)C", "activity change, negative = inhibition": "2.04% [at 23.8 µM] (inactive)"}, {"smiles": "C=C(C)C(=O)OCC(C)(C)COC(=O)C(=C)C", "activity change, negative = inhibition": "2.73% (inactive)"}, {"smiles": "CC(C)(C)c1cc(CCC(=O)OCCSCCOC(=O)CCc2cc(C(C)(C)C)c(O)c(C(C)(C)C)c2)cc(C(C)(C)C)c1O", "activity change, negative = inhibition": "-3.43% [at 53.7 µM] (inactive)"}, {"smiles": "CCC(Cl)CCC(Cl)C(Cl)CC(Cl)C(Cl)C(Cl)CCl", "note": "(stereo not drawn)", "activity change, negative = inhibition": "-2.46% (inactive)"}, {"smiles": "O=C(Cn1ccnc1[N+](=O)[O-])NCCO", "activity change, negative = inhibition": "6.78% [at 53.7 µM] (inactive)"}, {"smiles": "CC(C)COC(=O)COc1cc(Cl)c(Cl)cc1Cl", "activity change, negative = inhibition": "-10.3% (inactive)"}, {"smiles": "Clc1cc(Cl)c(Cl)nc1Cl", "activity change, negative = inhibition": "0.411% (inactive)"}, {"smiles": "c1cc2c3c(c1)ccc1cccc(c13)C2", "activity change, negative = inhibition": "-0.99% (inactive)"}, {"smiles": "OCC(CO)N[C@H]1C[C@](O)(CO)[C@@H](O)[C@H](O)[C@H]1O", "activity change, negative = inhibition": "7.1% [at 53.7 µM] (inactive)"}, {"smiles": "CCN(CC)c1cccc(C)c1", "activity change, negative = inhibition": "1.09% (inactive)"}, {"smiles": "O=C(Oc1ccccc1)c1cccc(C(=O)Oc2ccccc2)c1", "activity change, negative = inhibition": "-8.38% (inactive)"}, {"smiles": "CC(=O)C=O", "activity change, negative = inhibition": "-2.88% (inactive)"}]}, {"target": "Acetylcholinesterase (Homo sapiens) (UniProt P22303)", "assay": "Acetylcholinesterase (AChE) small molecule antagonists: enzyme-based qHTS assay with human liver microsomes (AID 1347399); further: nearly all actives have a fitted effect of over 60% in size", "conditions": "Potency: qHTS inhibition; outcome: qHTS inhibition; series mostly up to 115 µM; activity change, negative = inhibition: at the top concentration", "procedure,_shortened": "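Recombinant human AChE (50 mU/mL in the enzyme mix) and human liver microsomes (0.25 mg/mL final) were preincubated with compound and NADPH (0.25 mg/mL final) for 30 min at 37 C. Acetylthiocholine/DTNB was then added; thiocholine was read colorimetrically after 10 min at room temperature.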", "values": [{"smiles": "CCC1CCCCC1", "activity change, negative = inhibition": "-2.11% (inactive)"}, {"smiles": "CCOC(=O)/C=C(C)/C=C/C=C(C)/C=C/c1c(C)cc(OC)c(C)c1C", "activity change, negative = inhibition": "5.2% [at 53 µM] (inactive)"}, {"smiles": "Cc1occc1C(=O)Nc1ccc(C(=O)N2CCC(F)(F)/C(=C\\C(=O)N3CCC(N4CCCCC4)CC3)c3ccccc32)cc1", "activity change, negative = inhibition": "-1.8% [at 53 µM] (inactive)"}, {"smiles": "CCOC(=O)CCc1ccccc1", "activity change, negative = inhibition": "1.15% (inactive)"}, {"smiles": "O=C1c2ccccc2-c2ccccc21", "activity change, negative = inhibition": "0.169% (inactive)"}, {"smiles": "CN1CCCC1", "activity change, negative = inhibition": "-1.07% (inactive)"}, {"smiles": "COc1ccc2c(c1)c1c3n2CCN(C)C3=NCC1", "activity change, negative = inhibition": "1.34% [at 53 µM] (inactive)"}, {"smiles": "Cc1ccc(NC(N)=O)cc1", "activity change, negative = inhibition": "2.82% (inactive)"}, {"smiles": "CCOC(=O)[C@H](CCc1ccccc1)N[C@@H](C)C(=O)N1[C@H](C(=O)O)C[C@@H]2CCC[C@@H]21", "activity change, negative = inhibition": "0.0795% [at 53 µM] (inactive)"}, {"smiles": "Cc1ccc2ccc3cccc4ccc1c2c34", "activity change, negative = inhibition": "-1.35% (inactive)"}, {"smiles": "c1ccc(-c2nc3ccccc3[nH]2)cc1", "activity change, negative = inhibition": "0.243% (inactive)"}, {"smiles": "CC(C)C1CCC(O)CC1", "note": "(stereo not drawn)", "activity change, negative = inhibition": "-3.12% (inactive)"}, {"smiles": "CC(C)(C)c1ccc(OC(=O)c2ccccc2O)cc1", "activity change, negative = inhibition": "-0.448% (inactive)"}, {"smiles": "Cc1nc(-c2ccc3c(c2)CCN(CCC2CCC(NC(=O)/C=C/c4ccc(F)cc4)CC2)CC3)no1", "note": "(stereo not drawn)", "activity change, negative = inhibition": "3.13% [at 53 µM] (inactive)"}, {"smiles": "C=Cc1ccc(S(=O)(=O)O)cc1", "activity change, negative = inhibition": "5.46% (inactive)"}, {"smiles": "CC(=O)NC(Cc1ccccc1)C(=O)O", "note": "(stereo not drawn)", "activity change, negative = inhibition": "0.84% [at 53 µM] (inactive)"}, {"smiles": "CC(C)=CCC/C(C)=C\\C#N", "activity change, negative = inhibition": "0.0764% (inactive)"}, {"smiles": "CCCCCCCCC(C)=O", "activity change, negative = inhibition": "0.567% (inactive)"}, {"smiles": "CC(C)COC(=O)c1ccc(O)cc1", "activity change, negative = inhibition": "0.254% (inactive)"}, {"smiles": "C[C@H](CCC(=O)NCC(=O)O)[C@H]1CC[C@H]2[C@@H]3[C@H](O)C[C@@H]4C[C@H](O)CC[C@]4(C)[C@H]3C[C@H](O)[C@]12C", "activity change, negative = inhibition": "0.68% (inactive)"}, {"smiles": "C/C=C(\\C)C(=O)OCC/C=C\\CC", "activity change, negative = inhibition": "-0.298% (inactive)"}, {"smiles": "CCN(CC)c1ccc(C(=C2C=CC(=[N+](CC)CC)C=C2)c2cc(S(=O)(=O)O)ccc2S(=O)(=O)[O-])cc1", "activity change, negative = inhibition": "9.74% [at 53 µM] (inactive)"}, {"smiles": "CCC=CC#N", "activity change, negative = inhibition": "2.69% (inactive)"}, {"smiles": "CCCCCCOC(=O)NC(=N)c1ccc(NCc2nc3cc(C(=O)N(CCC(=O)OCC)c4ccccn4)ccc3n2C)cc1", "activity change, negative = inhibition": "-1.93% [at 53 µM] (inactive)"}, {"smiles": "CC(=O)N(c1onc(C)c1C)S(=O)(=O)c1ccc(N)cc1", "activity change, negative = inhibition": "-0.295% [at 53 µM] (inactive)"}, {"smiles": "CC(C)[N+](C)(C)CC(O)COc1cccc2ccccc12", "note": "(stereo not drawn)", "activity change, negative = inhibition": "0% [at 53 µM] (inactive)"}, {"smiles": "COCc1nnc(-c2ccc[n+]([O-])c2)n1-c1c(Cl)c(Cl)cc2[nH]c(=O)c(=O)[nH]c12", "activity change, negative = inhibition": "0% (inactive)"}, {"smiles": "C1=CCC2CC=CC2C1", "note": "(stereo not drawn)", "activity change, negative = inhibition": "3.01% (inactive)"}, {"smiles": "CCCCCCCCCCCCCCN(C)C", "activity change, negative = inhibition": "0.379% [at 23.6 µM] (inactive)"}, {"smiles": "C=C(C)C(=O)OCC(C)(C)COC(=O)C(=C)C", "activity change, negative = inhibition": "-0.254% (inactive)"}, {"smiles": "CC(C)(C)c1cc(CCC(=O)OCCSCCOC(=O)CCc2cc(C(C)(C)C)c(O)c(C(C)(C)C)c2)cc(C(C)(C)C)c1O", "activity change, negative = inhibition": "5.57% [at 53 µM] (inactive)"}, {"smiles": "CCC(Cl)CCC(Cl)C(Cl)CC(Cl)C(Cl)C(Cl)CCl", "note": "(stereo not drawn)", "activity change, negative = inhibition": "-5.18% (inactive)"}, {"smiles": "O=C(Cn1ccnc1[N+](=O)[O-])NCCO", "activity change, negative = inhibition": "-0.342% [at 53 µM] (inactive)"}, {"smiles": "CC(C)COC(=O)COc1cc(Cl)c(Cl)cc1Cl", "activity change, negative = inhibition": "-0.824% (inactive)"}, {"smiles": "Clc1cc(Cl)c(Cl)nc1Cl", "activity change, negative = inhibition": "1.71% (inactive)"}, {"smiles": "c1cc2c3c(c1)ccc1cccc(c13)C2", "activity change, negative = inhibition": "-3.87% (inactive)"}, {"smiles": "OCC(CO)N[C@H]1C[C@](O)(CO)[C@@H](O)[C@H](O)[C@H]1O", "activity change, negative = inhibition": "0.362% [at 53 µM] (inactive)"}, {"smiles": "CCN(CC)c1cccc(C)c1", "activity change, negative = inhibition": "-0.486% (inactive)"}, {"smiles": "O=C(Oc1ccccc1)c1cccc(C(=O)Oc2ccccc2)c1", "activity change, negative = inhibition": "-3.25% (inactive)"}, {"smiles": "CC(=O)C=O", "activity change, negative = inhibition": "0.886% (inactive)"}]}]}
